Source: the supplement of paper PMC10981050
“And” between values parts separate entries of the source, which are not always exact repeats. Identical values can stand only once. Counter-ions that a name gives are not always drawn.

Legend:
Assay in all cases: cell viability relative to vehicle control; higher = less cytotoxic
Conditions in all cases: 10 µM
[1] = test system: K562
In short: (§1)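 CRISPR-edited mutant clones and isogenic wild-type clones from four leukaemia lines were screened against Selleck bioactive, kinase and epigenetic probe libraries, with identity-inconsistent compounds excluded. Each compound was acoustically dispensed at a single 10 µM dose into 384-well plates holding 2000 cells in 50 µL medium per well. After 48 h the supernatant was removed and CellTiter-Glo luminescence was read. Viability was expressed as percent of the on-plate vehicle control and analysed in Genedata Screener.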

[2] = test system: MARIMO
In short: as §1

[3] = test system: MOLM14
In short: as §1

[4] = test system: OCI-AML2
In short: as §1

SMILES	cell viability ([1]; SRSF2 genotype: SRSF2 P95H/wt)	cell viability ([1]; SRSF2 genotype: SRSF2 wt/wt) [%]	cell viability ([2]; SRSF2 genotype: SRSF2 P95H/wt) [%]	cell viability ([2]; SRSF2 genotype: SRSF2 wt/wt) [%]	cell viability ([3]; SRSF2 genotype: SRSF2 P95H/wt) [%]	cell viability ([3]; SRSF2 genotype: SRSF2 wt/wt) [%]	cell viability ([4]; SRSF2 genotype: P95H/wt) [%]	cell viability ([4]; SRSF2 genotype: wt/wt) [%]
CC(C)(C(=O)O)c1ccc(C(O)CCCN2CCC(C(O)(c3ccccc3)c3ccccc3)CC2)cc1 (stereo unspecified) [Fexofenadine HCl]	99.1% and 98.7%	101	95.9	103	100	101	94.1	110
CCN(CC)CCCC[C@H](NC(=O)[C@H](CC(C)C)NC(=O)[C@H](C)NC(=O)[C@H](Cc1ccccc1)NC(=O)c1ccc(C(C)(C)C)cc1)C(=O)N[C@@H](CO)C(=O)OC	88.1% and 85%	84.6	86.1	99	83.2	92	90.4	113
CC(C)n1nc(-c2cc3cc(O)ccc3[nH]2)c2c(N)ncnc21 [Torkinib (PP242)]	21.2% and 25.5%	21.9	23.1	23	12.8	9.03	9.37	15.1
Cc1c[nH]c2nc(Nc3ccc(N4CCN(C)CC4)c(F)c3)nc(-c3cccc(CC#N)c3)c12	11.7% and 1.85%	4.64	4.43	2.84	0.86	0.46	0.41	4.1
C[C@@H]1[C@H](O)[C@@H](C)/C=C/C=C/C=C/C=C/C=C/C=C/C=C/[C@H](O[C@@H]2O[C@H](C)[C@@H](O)[C@H](N)[C@@H]2O)C[C@@H]2O[C@](O)(C[C@@H](O)C[C@@H](O)[C@H](O)CC[C@@H](O)C[C@@H](O)CC(=O)O[C@H]1C)C[C@H](O)[C@H]2C(=O)O [Amphotericin B]	97.4% and 101%	104	110	103	93.9	101	126	110
CCN(CC)CCOC(=O)c1ccc(N)cc1 [Procaine (Novocaine) HCl]	98.7% and 100%	95.9	109	112	98.6	99.7	93.2	110
Cn1cc(CNCC2CCN(c3ncc(C(=O)NO)cn3)CC2)c2ccccc21	1.34% and 13.5%	3	7.96	11.5	0.72	0.54	1.8	2.84
CNC[C@H](O)c1ccc(O)c(O)c1 [Epinephrine bitartrate (Adrenalinium)]	97.4% and 94.9%	94	102	108	84.5	97.6	102	112
O=C(NOCC1CC1)c1ccc(F)c(F)c1Nc1ccc(I)cc1Cl	74.9% and 78.8%	69.2	37.4	35.4	39.2	30.4	39.5	46.5
Cc1cc2c3c([n+](C)c4ccc(F)cc4c3c1)-c1cc(F)ccc1N2C [RHPS 4 methosulfate]	48.6% and 58.2%	61.4	52.5	50.6	5.12	27.5	0.13	8.9
COC(=O)c1ccc2c(c1)[nH]c1ncnc(NCCCN3CCCCC3)c12	78.5% and 68.9%	73.5	49.9	49	23.7	15.7	24.2	31
COC(=O)[C@@H]1[C@H]2C[C@H]3c4[nH]c5ccccc5c4CCN3C[C@@H]2CC[C@@H]1O [Yohimbine hydrochloride (Antagonil)]	103% and 98.2%	96.5	95.8	103	95	102	94.9	96.1
CC[C@H]1OC(=O)[C@H](C)[C@@H](O[C@H]2C[C@@](C)(OC)[C@@H](O)[C@H](C)O2)[C@H](C)[C@@H](O[C@@H]2O[C@H](C)C[C@H](N(C)C)[C@H]2O)[C@](C)(O)C[C@@H](C)/C(=N\OCOCCOC)[C@H](C)[C@@H](O)[C@]1(C)O [Roxithromycin (Roxl-150)]	104% and 106%	94.9	103	105	101	100	93.6	105
COc1cnc(NS(=O)(=O)c2ccc(N)cc2)nc1 [Sulfameter (Bayrena)]	98.4% and 101%	98.9	106	96	105	102	115	99
NS(=O)(=O)c1cc(Cl)c(Cl)c(S(N)(=O)=O)c1 [Dichlorphenamide (Diclofenamide)]	108% and 97%	95.9	91.9	102	105	99.6	93.4	103
Cc1onc(-c2ccccc2)c1-c1ccc(S(N)(=O)=O)cc1 [Valdecoxib]	97.6% and 94.6%	95.6	96.4	97.6	90.6	95.4	81.8	88.5
O=C(Nc1cccc(Cl)c1)c1ccccn1	99.3% and 105%	97	98.5	109	112	114	96.2	97
CC(C)(c1ccc(OCC(O)CO)cc1)c1ccc(OCC(O)CCl)cc1 (stereo unspecified)	82.3% and 81.7%	85.8	83.5	104	86	90.9	84.8	86.5
N#C[C@@H]1C[C@@H]2C[C@@H]2N1C(=O)[C@@H](N)C12CC3CC(CC(O)(C3)C1)C2	107% and 99.7%	107	97.6	88.9	96.7	99.5	96.6	108
CN(C)c1ccc2nc3ccc(=[N+](C)C)cc-3sc2c1 [Methylene Blue]	33.4% and 27.2%	17.1	13.1	14.2	5.69	2.58	5.27	7.07
Cc1cc(C)cc(Oc2ccc(CNC(=O)[C@H](C)N)cc2C)c1	85.9% and 95.5%	93.9	86.5	87.8	78.1	94.3	75.5	83.3

SMILES	cell viability ([1]; SRSF2 genotype: SRSF2 P95H/wt)	cell viability ([1]; SRSF2 genotype: SRSF2 wt/wt) [%]	cell viability ([2]; SRSF2 genotype: SRSF2 P95H/wt) [%]	cell viability ([2]; SRSF2 genotype: SRSF2 wt/wt) [%]	cell viability ([3]; SRSF2 genotype: SRSF2 P95H/wt) [%]	cell viability ([3]; SRSF2 genotype: SRSF2 wt/wt) [%]	cell viability ([4]; SRSF2 genotype: P95H/wt) [%]	cell viability ([4]; SRSF2 genotype: wt/wt) [%]
COc1cc2c(cc1OC)-c1cc3ccc4c(c3c[n+]1CC2)OCO4 [Epiberberine]	84.1% and 89.4%	85.8	98.2	98.2	94.8	86.9	86.4	89.3
COc1ccc(-c2ccc3cc(C(=O)O)ccc3c2)cc1C12CC3CC(CC(C3)C1)C2 [Adapalene]	93.7% and 97.8%	88.2	45.3	26.6	56.9	23.9	31.2	38.6
CC(=O)O[C@H]1C[C@@H]2CC[C@@H]3[C@H](CC[C@@]4(C)[C@H]3C[C@H]([N+]3(C)CCCCC3)[C@@H]4OC(C)=O)[C@@]2(C)C[C@@H]1N1CCCCC1 [Vecuronium Bromide]	101% and 109%	109	105	103	99.8	101	111	109
c1ccc2c(CC3=NCCN3)cccc2c1 [Naphazoline hydrochloride (Naphcon)]	102% and 99.6%	94.5	106	107	97.1	103	97.8	106
CC1=C(C(=O)Nc2cc3cn[nH]c3cc2F)C(c2ccc(C(F)(F)F)cc2)CC(=O)N1 (stereo unspecified)	99.9% and 96.7%	95.3	89.1	98.6	36.8	91.7	23.6	42.9
Cc1ccc(NC(=O)c2ccc(CN3CCN(C)CC3)cc2)cc1Nc1nccc(-c2cccnc2)n1 [Imatinib (STI571)]	12.8% and 26.4%	16.5	101	103	85	95	82.6	72.3
CS(=O)(=O)Nc1ccc([N+](=O)[O-])cc1OC1CCCCC1	99.4% and 103%	97	102	95.3	94.4	98.8	107	101
CCC[C@@H]1C[C@@H](C(=O)N[C@@H]([C@H]2O[C@H](SC)[C@H](O)[C@@H](O)[C@H]2O)[C@@H](C)O)N(C)C1 [Lincomycin hydrochloride (Lincocin)]	102% and 79.7%	82.2	88.7	95.2	92.6	91.7	79.5	93.9
NC(=O)c1cnc(NCCc2ccc(O)c(Cl)c2)nc1NCc1ccccc1	34.2% and 38.5%	33.3	8.49	5.28	5.95	1.62	8.8	13.2
COc1ccc2[nH]c([S@@+]([O-])Cc3ncc(C)c(OC)c3C)nc2c1 [NEXIUM (esomeprazole magnesium)]	101% and 97.4%	104	97	107	92	98.6	90.5	94.8
O=CN1CC/C(=C/c2ccc3c(c2)OCO3)C1=O	99.4% and 95.3%	94.6	95.2	104	75.9	90.1	67.1	74.7
S=C=Nc1cccc(NC(=S)NCCCCNC(=S)Nc2cccc(N=C=S)c2)c1	98.3% and 104%	98.8	106	105	102	106	109	106
CCO[C@@H]1OC(=O)C[C@@H]1NC(=O)[C@@H]1CCCN1C(=O)[C@@H](NC(=O)c1ccc(N)c(Cl)c1)C(C)(C)C [Belnacasan (VX-765)]	99.5% and 102%	94	95.2	104	97.7	98.1	103	104
CN1C(=O)[C@@H](NC(=O)c2n[nH]c(Cc3ccccc3)n2)COc2ccccc21	97.3% and 106%	103	103	105	103	106	106	106
CNC(=O)c1ccccc1Nc1cc(Nc2ccc(N3CCOCC3)cc2OC)ncc1C(F)(F)F	77.7% and 90%	82.8	38.6	35.2	11.4	11.4	21.3	26.5
COc1cc2c(cc1OC)-c1cc3ccc(OC)c(OC)c3c[n+]1CC2 [Palmatine chloride]	82.8% and 81.3%	75.1	81	93	82.6	86	81.9	80.9
Nc1nnc(-c2cccc(Cl)c2Cl)c(N)n1 [Lamotrigine]	95.7% and 94.8%	95	94.7	107	102	103	101	98.3
CCOC(=O)C1=C(C)NC(C)=C(C(=O)OC)C1c1cccc(Cl)c1Cl (stereo unspecified) [Felodipine (Plendil)]	72.9% and 78.2%	79.9	79.2	88.8	78.4	86.3	78.9	87.1
CN(C)Cc1cccc(N=C(c2ccccc2)c2c(O)[nH]c3cc(C(=O)N(C)C)ccc23)c1	88.8% and 90.6%	79.6	60.9	63.4	38.4	31.6	38.5	36.2
NC(=O)c1ccccn1 [Picolinamide]	104% and 95.8%	100	103	108	101	106	92.7	110
CC(/C=C1\SC(=S)N(CC(=O)O)C1=O)=C\c1ccccc1 [Epalrestat]	99.9% and 110%	107	104	102	106	103	102	95.3
